Screening data as filed in PubChem.
VLA-4 inh = inhibition in a human VLA-4 binding assay; VLA-4 expressing cells, ligand binding flow cytometry; inhibition, % (about 7 µM as worked out from the volumes in the protocol); actives 0.2% (n = 330,000); P13612; AID 2557; in the data active = inhibition above about 50%
Granule exo inh = lytic granule exocytosis inhibition; actives 0.66% (n = 360,000); TALL-104 LAMP-1 surface exposure, flow cytometry; cells stimulated with thapsigargin and PMA; inhibition, % at 10 µM; AID 651702;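 active = inhibition above about 55%, limit read from the data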
CaV13 FRET inh = Disruptors of the CACNA1D IQ motif to Ca2+-dependent inactivation inhibitor domain association, primary screening, Förster resonance energy transfer in intact living …. HEK cells, CFP/YFP FRET ICDI-IQ, plate reader, 10 min; percent FRET-ratio fall versus neutral wells. inhibition, % at 12.3 µM. actives 0.098% (n = 340,000). AID 743397;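 active = mean replicate inhibition of at least 30% and at least 1% of replicates passing that level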;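 also: 0% = median of the neutral control wells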
ABCB6 inh 2 = blocks the human ABCB6 transporter; Q9NP58; K562-ABCB6 porphyrin accumulation, flow cytometry, 1 h; hits give low values; fluorescence ratio to DMSO, % at 10 µM; actives 0.19% (n = 360,000);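 active = fluorescence ratio to DMSO below 75%, the collection mean minus 3 SD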;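 also: signal is porphyrin accumulated inside mitochondria; 100% equals median channel fluorescence of DMSO control wells; lower ratio means ABCB6 inhibition with less porphyrin fluorescence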
Numbers without * were called inactive; / = not tested or not shown; + = active, no number. Most compounds without a hit are left out; they make up all but 1.1% or so of the library.

SMILES | VLA-4 inh | Granule exo inh | CaV13 FRET inh | ABCB6 inh 2
COc1cc(/C=C/C(=O)/C=C(O)/C=C/c2ccc(O)c(OC)c2)ccc1O | 0.0 | 68.8* | -12.9 | 254.0
O=C1C2C(C(=O)N1/N=C/c1ccc(N3CCCCC3)o1)C1C=CC2C12CC2 (stereo not given) | 13.5 | 67.8* | -3.5 | 97.0
COc1cc2c(cc1OC)C1=C(C#N)CC/C(=N\S(=O)(=O)c3cccc(Cl)c3)N1CC2 | 5.2 | 0.2 | -3.4 | 73.0*
COc1ccc2[nH]c3c(=O)n(Cc4ccncc4)cnc3c2c1 | 5.6 | 9.4 | -2.7 | 93.0
COCCn1nnnc1C(c1ccc(OC)cc1OC)N1CCN(c2ccccc2)CC1 (stereo not given) | 0.0 | -1.3 | -2.9 | 103.0
COC(=O)C1=C(C)N(C)C(=NCc2cc(OC)c(OC)c(OC)c2)NC1c1ccc(Cl)cc1 (stereo not given) | / | / | -4.7 | /
Nc1ccc(C#Cc2ccc3c(=O)c4ccccc4oc3c2)cc1 | -56.7 | 8.8 | 105.7* | 115.0
S=C(Nc1ccc2nsnc2c1)N1CCCCCC1 | 1.4 | 76.6* | -8.4 | 106.0
COC(=O)C1=C(C)N(C)C(=NCC2CC2)NC1c1ccc(F)cc1 (stereo not given) | / | / | -4.4 | /
Cc1nc2ccc(CN(C)c3ccc(C(=O)N[C@@H](CCC(=O)O)C(=O)O)s3)cc2c(=O)[nH]1 | 52.0* | / | / | /
Cc1cccc(N/N=C/c2ccc(O)c(O)c2O)c1 | 9.1 | -1.6 | -1.0 | 96.0
CCOC(=O)c1c(C)n(C)c2ccc(OCC(O)CN3CCCCCC3)cc12 (stereo not given) | -18.1 | -0.7 | -5.3 | 96.0
O=C1C=C(c2c(O)ccc3ccccc23)c2ccccc2C1=O | / | 104.3* | -7.3 | 129.0
O=C(C(=O)c1ccc(O)cc1)c1ccccc1 | 58.1* | -9.4 | -18.2 | 93.0
COc1cc2c(cc1OC)C(C)N(C(=O)Nc1ccccc1)CC2 (stereo not given) | 0.9 | -13.3 | -3.9 | 97.0
Cc1c(C(=O)NCc2cccc(C(F)(F)F)c2)sc(=O)n1Cc1ccc(C(=O)N(C)C)cc1 | / | 2.1 | 47.1* | 96.0
COc1ccc2c(c1)[C@@]1(OCCC=C[C@H]1C)C(=O)N2CC1CC1 | / | / | -4.6 | /
COCCCn1c(SCCc2ccccc2)nc2cc(OC)c(OC)cc2c1=N | 5.9 | 59.9* | -1.0 | 89.0
Cc1cc(C)nc(-n2ncc3c2CC(c2ccccc2)CC3=O)n1 (stereo not given) | -2.7 | 0.2 | -5.6 | 101.0
CCCCCCCCC[n+]1cccc2c3ccccc3ccc21 | -13.5 | 56.0* | / | 92.0
CCN1CCN(C(=O)/C=C/c2ccc(C)o2)CC1 | 5.3 | 1.4 | -4.4 | 98.0
Nc1ccc(N2CCCCC2)c(S(=O)(=O)Nc2ccccc2Cl)c1 | 14.2 | -1.1 | -6.5 | 94.0
CC(=O)Nc1ccc(/C=C(\C#N)C(=O)NCc2ccccc2)cc1 | 6.9 | 0.1 | -3.1 | 103.0
CCOc1cc2c(c3c1C(c1ccccc1)N(S(=O)(=O)c1ccc(C)cc1)C3)C(=O)C=CC2=O (stereo not given) | / | 73.7* | -2.2 | 106.0
Cc1cccc(OCC(=O)N/N=C\c2cccn2C)c1C | -3.6 | 2.9 | -4.6 | 67.0*
SMILES | VLA-4 inh | Granule exo inh | CaV13 FRET inh | ABCB6 inh 2
O=C(NCCN1CCOCC1)c1cc(-c2ccc(F)cc2)nc2ccccc12 | 3.9 | -1.8 | -4.4 | 90.0
Cc1ccc(S(=O)(=O)n2nc(OC(=O)c3c(F)cccc3Cl)cc2N)cc1 | 1.7 | 78.0* | -2.0 | 80.0
Cc1cccc(N/N=C/c2ccc(C)s2)c1 | 4.3 | 61.3* | -21.0 | 98.0
CCCn1nc([N+](=O)[O-])c(C(C#N)c2nc3ccccc3o2)c(Cl)c1=O (stereo not given) | -6.2 | 18.2 | -15.5 | 99.0
O=c1cc(-c2ccc(Cl)cc2)oc(=O)[nH]1 | 2.1 | 3.4 | -5.8 | 100.0
Cc1cc2c(C)cc(=O)oc2c2c1NCCC2 | 4.2 | -4.3 | 32.8* | 97.0
O=c1oc2ccccc2cc1-c1csc(NN=C2CCCC2)n1 | -0.8 | 0.3 | -5.3 | 98.0
O=c1[nH][nH]cc1C=Nc1ccccc1Cl | 2.1 | -0.4 | -3.3 | 100.0
COc1cccc(NC(=O)c2cc3c(=O)n4ccccc4nc3n(CC(C)C)c2=N)c1 | 14.4 | 68.2* | -6.6 | 98.0
